# Laboratory results published in the supplement of paper PMC12582362.
# Structures can show the parent of a compound that is named as a salt. Out of some 1,500 compounds screened, about 30 (2%) showed activity. Many of the other results were omitted from the sample, so actives are more common in it than they were. A number with no mark means an inactive call.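 The calls were made as follows: active = robust z-score below -2; a few such results were not called.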
# Tested on: optoTopBP1 Flp-In 293 T-REx (HEK293) cells
# Test: light-induced TopBP1 condensate (nuclear foci) count, plate-normalised robust z-score vs non-control wells; higher = more TopBP1 condensates (negative = condensation inhibitor), active = hit call of the paper
# Settings: 10 µM; incubation time 2 h
row,Structure (SMILES),light-induced TopBP1 condensate (z-score)
1,CC(=O)Oc1cccc2c1C(=O)c1c(OC(C)=O)cc(C(=O)O)cc1C2=O [Diacerein],-1.09
2,CN(C)[C@@H]1C(O)=C(C(N)=O)C(=O)[C@@]2(O)C(O)=C3C(=O)c4c(O)cccc4[C@@](C)(O)[C@H]3C[C@@H]12 [Tetracycline hydrochloride],0.0489
3,N#Cc1cc(NC(=O)C(=O)O)c(Cl)c(NC(=O)C(=O)O)c1 [Lodoxamide],0.686
4,COc1cc([S+](C)[O-])ccc1-c1nc2cccnc2[nH]1 (centres undefined) [Sulmazole],1.19
5,CC(C)c1ccc2oc3nc(N)c(C(=O)O)cc3c(=O)c2c1 [Amlexanox],-0.968
6,O=C(Cn1c(=O)sc2ccc(Cl)cc21)N1CCN(CCO)CC1 [Tiaramide Hydrochloride],0.609
7,Nc1ccc2cc3ccc(N)cc3nc2c1 [Proflavine hemisulfate],-6.85 (active)
8,CN1C(=O)OC(C)(C)C1=O [Trimethadione],0.285
9,CCN(CCO)CCCC(C)Nc1ccnc2cc(Cl)ccc12 (stereo not drawn) [Hydroxychloroquine sulfate],-1.68
10,C#C[C@]1(O)CC[C@H]2[C@@H]3CCC4=CCCC[C@@H]4[C@H]3CC[C@@]21C [Lynestrenol],1.39
11,COc1ccc(C2C(=O)c3ccccc3C2=O)cc1 [Anisindione],0.789
12,N=C(NCCCCCCNC(=N)NC(=N)Nc1ccc(Cl)cc1)NC(=N)Nc1ccc(Cl)cc1 [Chlorhexidine],0.68
13,CC(C(=O)O)c1cccc(Oc2ccccc2)c1 (stereo not drawn) [Fenoprofen calcium salt dihydrate],0.527
14,CCC1(c2ccccc2)NC(=O)N(C)C1=O (centres undefined) [Mephenytoin],0.477
15,Nc1nc(=S)c2ncn([C@@H]3O[C@H](CO)[C@@H](O)[C@H]3O)c2[nH]1 [Thioguanosine],1.17
16,CNCCC=C1c2ccccc2C=Cc2ccccc21 [Norcyclobenzaprine],-0.386
17,Oc1c(I)cc(Cl)c2cccnc12 [Clioquinol],-0.446
18,CCCCCOC(=O)Nc1nc(=O)n([C@@H]2O[C@H](C)[C@@H](O)[C@H]2O)cc1F [Capecitabine],0.43
19,C[C@]12CCC(=O)C=C1C=C[C@@H]1[C@@H]2CC[C@@]2(C)[C@H]1CC[C@@]21CCC(=O)O1 [Canrenone],0.252
20,C[N+](C)(C)C[C@H](O)CC(=O)[O-] [Levocarnitine],0.0352

row,Structure (SMILES),light-induced TopBP1 condensate (z-score)
1,O=C(c1cc(O)c(O)c(O)c1)c1ccc(O)c(O)c1O [Exifone],0.683
2,CC[C@@]1(O)C(=O)OCc2c1cc1n(c2=O)Cc2cc3c(CN(C)C)c(O)ccc3nc2-1 [Topotecan],-2.31 (active)
3,CC(C)c1nc(CN(C)C(=O)N[C@H](C(=O)N[C@@H](Cc2ccccc2)C[C@H](O)[C@H](Cc2ccccc2)NC(=O)OCc2cncs2)C(C)C)cs1 [Ritonavir],-1.47
4,CCCC(=O)N1CCCN(c2nc(N)c3cc(OC)c(OC)cc3n2)CC1 [Bunazosin hydrochloride],0.537
5,NC(=O)c1cc[n+](CC2=C(C(=O)[O-])N3C(=O)[C@@H](NC(=O)[C@@H](c4ccccc4)S(=O)(=O)O)[C@H]3SC2)cc1 [Cefsulodin sodium salt],0.128
6,CCCCC1=NC2(CCCC2)C(=O)N1Cc1ccc(-c2ccccc2-c2nnn[nH]2)cc1 [Irbesartan],-0.971
7,COc1cc(C(=O)NC2CCCNC2)cc(OC)c1OC (stereo not drawn) [Troxipide],-0.997
8,C[C@@H](O)[C@H]1C(=O)N2C(C(=O)O)=C(S[C@@H]3CN[C@H](CNS(N)(=O)=O)C3)[C@H](C)[C@H]12 [Doripenem monohydrate],1.08
9,O=C1OCCN1/N=C/c1ccc([N+](=O)[O-])o1 [Furazolidone],-0.718
10,CNCCCC1c2ccccc2C=Cc2ccccc21 [Protriptyline hydrochloride],-2.86 (active)
11,O=C(O)COc1nn(Cc2ccccc2)c2ccccc12 [Bendazac],-0.242
12,CCCOc1ccc2[nH]c(NC(=O)OC)nc2c1 [Oxibendazol],-3.01 (active)
13,O=C1c2c(O)cccc2Cc2cccc(O)c21 [Anthralin],-0.589
14,Cn1ccnc1S [Methimazole],-0.456
15,CC(C)NC(=N)NC(=N)Nc1ccc(Cl)cc1 [Proguanil hydrochloride],-0.256
16,O=C(NCCCN1CCOCC1)c1ccc(Cl)cc1 [Eprobemide],0.149
17,COc1ccc(CN(CCN(C)C)c2ccccn2)cc1 [Pyrilamine maleate],-1.49
18,OCCN1CCN(CC/C=C2/c3ccccc3Sc3ccc(Cl)cc32)CC1 [Zuclopenthixol dihydrochloride],-0.966
19,Cc1cccc(C)c1OCC(=O)N[C@@H](Cc1ccccc1)[C@@H](O)C[C@H](Cc1ccccc1)NC(=O)[C@H](C(C)C)N1CCCNC1=O [Lopinavir],0.599
20,CO[C@@]12[C@H](COC(N)=O)C3=C(C(=O)C(C)=C(N)C3=O)N1C[C@@H]1N[C@@H]12 [Mitomycin C],-0.867

row,Structure (SMILES),light-induced TopBP1 condensate (z-score)
1,CC[C@H]1OC(=O)[C@H](C)[C@@H](O[C@H]2C[C@@](C)(OC)[C@@H](O)[C@H](C)O2)[C@H](C)[C@@H](O[C@@H]2O[C@H](C)C[C@H](N(C)C)[C@H]2O)[C@](C)(O)C[C@@H](C)C(=O)[C@H](C)[C@@H](O)[C@]1(C)O [Erythromycin],-0.359
2,"CC(C)(S)C(N)C(=O)O (racemic) [D,L-Penicillamine]",1.98
3,Nc1ncn(C2OC(CO)C(O)C2O)c(=O)n1 (stereo not drawn) [Azacytidine-5],0.0662
4,O=C1[C@H]2CCCC[C@H]2C(=O)N1CCCCN1CCN(c2nsc3ccccc23)CC1 [Perospirone],-0.904
5,N[C@@H]1CCCCN(c2c(F)cc3c(=O)c(C(=O)O)cn(C4CC4)c3c2Cl)C1 [Besifloxacin hydrochloride],-0.0694
6,Cn1cc(C(=O)[C@@H]2CCc3[nH]cnc3C2)c2ccccc21 [Ramosetron hydrochloride],-0.549
7,C[C@H]1O[C@@H](O[C@H]2[C@@H](O)C[C@H](O[C@H]3[C@@H](O)C[C@H](O[C@H]4CC[C@@]5(C)[C@H](CC[C@@H]6[C@@H]5C[C@@H](O)[C@]5(C)[C@@H](C7=CC(=O)OC7)CC[C@]65O)C4)O[C@@H]3C)O[C@@H]2C)C[C@H](O)[C@@H]1O [Digoxin],-2.42 (active)
8,N[C@@H](CCC(=O)N[C@@H](CS)C(=O)NCC(=O)O)C(=O)O [Glutathione],1.35
9,CN(C)c1ccc2nc3ccc(=[N+](C)C)cc-3sc2c1 [Methylene blue],-8.05 (active)
10,N=C(N)NCCN1CCCCCCC1 [Guanethidine sulfate],-0.799
11,Cc1cc2nc3ccc(N(C)C)cc3[s+]c2cc1N [Tolonium chloride],-9.72 (active)
12,CCOC(=O)[C@H](CCc1ccccc1)N[C@@H](C)C(=O)N(CC(=O)O)C1Cc2ccccc2C1 [Delapril Hydrochloride],0.988
13,COC(=O)Nc1nc2cc([S+]([O-])c3ccccc3)ccc2[nH]1 (centres undefined) [Oxfendazol],0.733
14,OCC(CO)N[C@H]1C[C@](O)(CO)[C@@H](O)[C@H](O)[C@H]1O [Voglibose],1.28
15,CC(C)=C/C(C)=N/Nc1nncc2ccccc12 [Budralazine],-0.574
16,Nc1ccn([C@@H]2O[C@H](CO)[C@@H](O)C2(F)F)c(=O)n1 [Gemcitabine],-2.33 (active)
17,Cn1c(=O)c2c(ncn2CCO)n(C)c1=O [Etofylline],0.502
18,C=C1c2c(Cl)ccc(O)c2C(=O)C2=C(O)[C@]3(O)C(=O)C(C(N)=O)=C(O)[C@@H](N(C)C)[C@@H]3[C@@H](O)[C@H]12.O=C(O)c1cc(S(=O)(=O)O)ccc1O [Meclocycline sulfosalicylate],0.506
19,CCc1c2c(nc3ccc(OC(=O)N4CCC(N5CCCCC5)CC4)cc13)-c1cc3c(c(=O)n1C2)COC(=O)[C@]3(O)CC [Irinotecan hydrochloride trihydrate],1.07
